Experimental data as given in PubChem BioAssay (NCATS).
Records with an inconclusive call do not appear. For some of these results: Entries with a potency or affinity are not part of this list. The source made the active and inactive calls.

Columns and labels:
[1] = Ebola virus entry assay, green fluorescence channel
[2] = Ebola virus entry assay, blue channel fluorescence
[3] = Ebola virus entry assay, green fluorescence channel; remark: listed apart in the source
[4] = Ebola virus entry assay, ratio channel readout
[5] = Ebola virus entry assay, blue channel fluorescence; remark: listed apart in the source
[6] = Ebola virus entry assay, green channel fluorescence
[7] = Ebola virus entry assay, blue channel fluorescence; remark: listed apart in the source
[8] = Ebola virus entry assay, reporter ratio channel; AC50: Channel type: primary unless noted; outcome: Channel type: primary unless noted
[9] = Ebola virus entry assay, blue channel (ratio component)
[10] = Ebola virus entry reporter assay, green channel fluorescence
[11] = qHTS profiling of the MIPE4 collection as inhibitors of Plasmodium falciparum (3D7) proliferation (AID 743344);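 further: scaled between DMSO vehicle wells and 0.29 µM artemisinin as full inhibition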; conditions: P. falciparum 3D7 in erythrocytes, SYBR Green DNA fluorescence, 72 h; at 28.5 µM (top of the series) unless noted
Procedure, shortened: (§1)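 Parasite DNA was quantified by SYBR Green I fluorescence (ex 485, em 535 nm) after overnight lysis in saponin/Triton buffer at room temperature. Cultures at 0.3% parasitemia and 2.5% hematocrit were first exposed to compound for 72 h at 37 C; signals were normalised to artemisinin (0.29 uM) and vehicle wells.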

[12] = qHTS profiling of the MIPE4 collection as inhibitors of Plasmodium falciparum (DD2) proliferation (AID 743345); conditions: P. falciparum Dd2 in erythrocytes, SYBR Green DNA, 72 h; at 28.5 µM (top of the series) unless noted
Procedure, shortened: as §1

[13] = qHTS profiling of the MIPE4 collection as inhibitors of Plasmodium falciparum (DD2) proliferation (Rep 2) (AID 743346); conditions: P. falciparum Dd2 in erythrocytes, SYBR Green DNA, 72 h; at 28.5 µM (top of the series) unless noted
Procedure, shortened: as §1

[14] = qHTS profiling of the MIPE4 collection as inhibitors of Plasmodium falciparum (HB3) proliferation (AID 743347);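 further: plate controls were DMSO vehicle wells for no effect and artemisinin wells for full effect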; conditions: P. falciparum HB3 in erythrocytes, SYBR Green DNA, 72 h; at 28.5 µM (top of the series) unless noted
Procedure, shortened: as §1

[15] = Ebola virus entry assay, ratio channel
[16] = qHTS assay for cell viability of HEK293 cells (AID 743288; active means well fitted cell-killing curve with a large enough effect; further: potency means the concentration at half of the fitted maximal effect; nearly all actives have a fitted effect of over 50% in size); conditions: ATP luminescence (CellTiter-Glo), 18 h; max response: stronger effect = lower value
Procedure, shortened: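 After 18 h compound exposure at 37 C, parental HEK293 cells (2,000/well) are lysed with CellTiter-Glo and luminescence is read following 30 min at room temperature.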

[17] = qHTS assay for cell viability of the p53RE-bla HCT-116 cell line (AID 743292; active means well fitted cell-killing curve with a large enough effect; further: on the % scale 0 is the no-effect control and ±100 the full control effect; nearly all actives have a fitted effect of over 55% in size); conditions: p53RE-bla HCT-116 viability, ATP luminescence, 16 h; series mostly up to 95 µM
Procedure, shortened: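 After plating at 4,000 cells per well and a 5 h rest at 37 C, HCT-116 cells carrying p53RE-bla received test chemicals in DMSO. Sixteen hours later at 37 C, CellTiter-Glo was added and luminescence recorded following 30 min at room temperature.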
Wherever efficacy is given: 0% is about no effect.

c1cnc2cc3c(cc2n1)C1CNCC3C1
inactive: efficacy [1] -29.9% | outcome [2] | outcome [3] | outcome [4] | outcome [5] | outcome [6] | outcome [7] | outcome [8] | outcome [9]

O=C1N=C(O)CN1/N=C/c1ccc(-c2ccc([N+](=O)[O-])cc2)o1
inactive: efficacy [1] 24% | outcome [2] | outcome [3] | outcome [4] | outcome [5] | outcome [6] | outcome [7] | outcome [8] | outcome [9]

COc1ccc(Cl)cc1C(=O)NCCc1ccc(S(=O)(=O)NC(=O)NC2CCCCC2)cc1
inactive: efficacy [1] 15.6% | outcome [2] | outcome [3] | outcome [4] | outcome [5] | outcome [6] | outcome [7] | outcome [8] | outcome [9]

O=C(NCCN1CCOCC1)c1ccc(Cl)cc1
inactive: efficacy [1] -15.2% | outcome [2] | outcome [3] | outcome [4] | outcome [5] | outcome [6] | outcome [7] | outcome [8] | outcome [9]

CC(=O)OCC(CCn1cnc2cnc(N)nc21)COC(C)=O
inactive: efficacy [1] 17.3% | outcome [2] | outcome [3] | outcome [4] | outcome [5] | outcome [6] | outcome [7] | outcome [8] | outcome [9]

Cc1onc(-c2ccccc2Cl)c1C(=O)N[C@@H]1C(=O)N2[C@@H]1SC(C)(C)[C@@H]2C(=O)O
inactive: efficacy [1] 13.5% | outcome [2] | outcome [3] | outcome [4] | outcome [5] | outcome [6] | outcome [7] | outcome [8] | outcome [9]

C[N+]1(C)CCC(OC(=O)C(O)(c2ccccc2)C2CCCC2)C1 (stereo not drawn)
inactive: efficacy [1] 28.8% | outcome [2] | outcome [3] | outcome [4] | outcome [5] | outcome [6] | outcome [7] | outcome [8] | outcome [9]

COC(=O)C(c1ccccc1Cl)N1CCc2sccc2C1 (stereo not drawn)
inactive: efficacy [1] 27.9% | outcome [2] | outcome [3] | outcome [4] | outcome [5] | outcome [6] | outcome [7] | outcome [8] | outcome [9]

CC[C@@]1(c2ccccc2)NC(=O)N(C)C1=O
inactive: efficacy [1] -26.5% | outcome [2] | outcome [3] | outcome [4] | outcome [5] | outcome [6] | outcome [7] | outcome [8] | outcome [9]

CC[C@@H](CO)NCCN[C@@H](CC)CO
inactive: efficacy [1] -17.1% | outcome [2] | outcome [3] | outcome [4] | outcome [5] | outcome [6] | outcome [7] | outcome [8] | outcome [9] | outcome [10]

CO[C@]12CC[C@@]3(C[C@@H]1[C@](C)(O)C(C)(C)C)[C@@H]1Cc4ccc(O)c5c4[C@@]3(CCN1CC1CC1)[C@H]2O5
active: AC50 [5] 5.62 µM | AC50 [15] 3.16 µM | AC50 [8] 3.16 µM
6.03% [at 57.2 µM]: parasite growth remaining, % of DMSO control (lower = more inhibition) [12]
5.19% [at 57.2 µM]: parasite growth, % of DMSO control [11]
7.07% [at 57.2 µM]: growth, % of control [14]
inactive: efficacy [1] -151% | outcome [2] | outcome [3] | outcome [4]
19.3% [at 57.2 µM]: parasite growth, % of control (lower = inhibition) [13]

OCCN1C[C@H](O)[C@@H](O)[C@H](O)[C@H]1CO
inactive: efficacy [1] -21.2% | outcome [2] | outcome [3] | outcome [4] | outcome [5] | outcome [6] | outcome [7] | outcome [8] | outcome [9] | outcome [10]

N[C@@H](Cc1ccc(N(CCCl)CCCl)cc1)C(=O)O
31.9%: parasite growth, % of control (lower = inhibition) [13]
21.4%: parasite growth remaining, % of DMSO control (lower = more inhibition) [12]
47.5%: parasite growth, % of DMSO control [11]
active: Potency [16] 50.1 µM
57.1%: growth, % of control [14]
inactive: Potency [17] | efficacy [1] 12.7% | outcome [2] | outcome [3] | outcome [4] | outcome [5] | outcome [6] | outcome [7] | outcome [8] | outcome [9] | outcome [10]

Nc1nc2c(ncn2COC(CO)CO)c(=O)[nH]1
inactive: efficacy [1] -13.6% | outcome [2] | outcome [3] | outcome [4] | outcome [5] | outcome [6] | outcome [7] | outcome [8] | outcome [9]

NNCCc1ccccc1
inactive: efficacy [1] -18.8% | outcome [2] | outcome [3] | outcome [4] | outcome [5] | outcome [6] | outcome [7] | outcome [8] | outcome [9]

O=C1NC(=O)C(c2ccccc2)(c2ccccc2)N1
inactive: efficacy [1] 9.61% | outcome [2] | outcome [3] | outcome [4] | outcome [5] | outcome [6] | outcome [7] | outcome [8] | outcome [9] | outcome [10]

CCN(C(C)=O)c1cccc(-c2ccnc3c(C#N)cnn23)c1
inactive: efficacy [1] 22.6% | outcome [2] | outcome [3] | outcome [4] | outcome [5] | outcome [6] | outcome [7] | outcome [8] | outcome [9]

COC(=O)N[C@H](C(=O)N[C@@H](Cc1ccccc1)[C@@H](O)CN(Cc1ccc(-c2ccccn2)cc1)NC(=O)[C@@H](NC(=O)OC)C(C)(C)C)C(C)(C)C
inactive: efficacy [1] 21.7% | outcome [2] | outcome [3] | outcome [4] | outcome [5] | outcome [6] | outcome [7] | outcome [8] | outcome [9]

O=c1[nH]c2ccccc2n1C1CCN(CCCC(c2ccc(F)cc2)c2ccc(F)cc2)CC1
active: Potency [16] 50.1 µM | AC50 [2] 11.2 µM | AC50 [4] 7.95 µM | AC50 [5] 3.16 µM | AC50 [15] 3.98 µM | AC50 [8] 3.98 µM
inactive: efficacy [1] -303% | outcome [3]

NC12CC3CC(CC(C3)C1)C2
inactive: efficacy [1] 15% | outcome [2] | outcome [3] | outcome [4] | outcome [5] | outcome [6] | outcome [7] | outcome [8] | outcome [9] | outcome [10]

CN1CCN(C2=Nc3cc(Cl)ccc3Nc3ccccc32)CC1
active: AC50 [5] 15.8 µM | AC50 [15] 14.1 µM | AC50 [8] 14.1 µM
inactive: efficacy [1] 95.2% | outcome [2] | outcome [3] | outcome [4] | outcome [10]

CN1CCc2cccc3c2[C@H]1Cc1ccc(O)c(O)c1-3
active: AC50 [5] 28.2 µM | AC50 [15] 28.2 µM | AC50 [8] 28.2 µM
inactive: efficacy [1] 61.6% | outcome [2] | outcome [3] | outcome [4] | outcome [10]
